PubChem BioAssay AID1159580 (chemical genetic matrix, 2015)
Where “and” joins values, the source holds several entries; their conditions need not be identical. Equal values may be shown once. The whole screen tested about 5,500 compounds, of which about 2,000 (36%) were called active. Inconclusive results (about 18%) are left out. Cut-off read from the data, not from the text of the source: active = normalized growth mostly below about 0.91 (no sharp cut-off); inconclusive = no clear call, values can overlap the other calls; inactive = mostly above about 0.92. The list shows a part of the results.

Experiment: chemical genetic growth profiling, strain panel (AID 1159580);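 note: tested at 20 µM; growth read once vehicle control cultures reached saturation at 30 °C; 1 = growth at the plate median or of vehicle wells; lower values mean less growth of the strain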
Details: S. cerevisiae deletion strains, growth OD

Measured: normalized growth

Cc1ccccc1OCC(O)CO (centres undefined)
inactive: locus YAL013W, strain DEP1, stronger effect = lower value 1.02 | locus YAL021C, strain ccr4, stronger effect = lower value 0.971 | locus YAL026C, strain drs2, stronger effect = lower value 0.974 | locus YAL030W, strain snc1, stronger effect = lower value 0.967 | locus YBL061C, strain skt5, stronger effect = lower value 0.962 | locus YBR009C, strain hhf1, stronger effect = lower value 0.985 | locus YBR021W, strain FUR4, stronger effect = lower value 1.03 | locus YBR023C, strain chs3, stronger effect = lower value 0.964 | locus YBR171W, strain sec66, stronger effect = lower value 0.973 | locus YBR229C, strain ROT2, stronger effect = lower value 1.02 | locus YBR231C, strain swc5, stronger effect = lower value 0.98 | locus YBR279W, strain paf1, stronger effect = lower value 0.974 | locus YCL011C, strain gbp2, stronger effect = lower value 0.971 | locus YCL016C, strain dcc1, stronger effect = lower value 0.967 | locus YCL029C, strain bik1, stronger effect = lower value 0.998 | locus YCL061C, strain MRC1, stronger effect = lower value 0.993 | locus YCL069W, strain vba3, stronger effect = lower value 0.981 | locus YCR088W, strain abp1, stronger effect = lower value 0.969 | locus YDL005C, strain med2, stronger effect = lower value 0.976 | locus YDL035C, strain GPR1, stronger effect = lower value 1.03 | locus YDL040C, strain nat1, stronger effect = lower value 0.967 | locus YDL074C, strain BRE1, stronger effect = lower value 1.05 | locus YDL101C, strain DUN1, stronger effect = lower value 1.03 | locus YDL134C, strain PPH21, stronger effect = lower value 1.04 | locus YDL185W, strain tfp1, stronger effect = lower value 0.99 | locus YDL192W, strain arf1, stronger effect = lower value 0.991 | locus YDR001C, strain nth1, stronger effect = lower value 0.983 | locus YDR069C, strain doa4, stronger effect = lower value 0.966 | locus YDR101C, strain arx1, stronger effect = lower value 1 | locus YDR137W, strain rgp1, stronger effect = lower value 0.997 | locus YDR159W, strain sac3, stronger effect = lower value 0.977 | locus YDR162C, strain NBP2, stronger effect = lower value 1.02 | locus YDR195W, strain ref2 0.957 | locus YDR297W, strain sur2, stronger effect = lower value 0.978 | locus YDR318W, strain mcm21, stronger effect = lower value 1.01 | locus YDR334W, strain swr1, stronger effect = lower value 0.964 | locus YDR335W, strain msn5, stronger effect = lower value 0.988 | locus YDR388W, stronger effect = lower value 0.987 | locus YDR392W, strain spt3, stronger effect = lower value 0.981 | locus YDR502C, strain sam2, stronger effect = lower value 0.99 | locus YEL003W, strain gim4, stronger effect = lower value 0.97 | locus YEL037C, strain rad23, stronger effect = lower value 0.969 | locus YEL061C, strain CIN8 (second series), stronger effect = lower value 0.968 | locus YEL061C, strain CIN8, stronger effect = lower value 1.01 | locus YER015W, strain faa2, stronger effect = lower value 0.976 | locus YER016W, strain bim1, stronger effect = lower value 0.988 | locus YER110C, stronger effect = lower value 0.99 | locus YER111C, strain swi4, stronger effect = lower value 0.97 | locus YER155C, strain BEM2 (second series), stronger effect = lower value 0.969 | locus YER155C, strain BEM2, stronger effect = lower value 1.01 | locus YER167W, strain BCK2, stronger effect = lower value 1.01 | locus YFR010W, strain ubp6, stronger effect = lower value 0.972 | locus YGL078C, strain dbp3, stronger effect = lower value 1 | locus YGL086W, strain mad1, stronger effect = lower value 1.01 | locus YGL167C, strain pmr1, stronger effect = lower value 0.969 | locus YGL173C, strain kem1, stronger effect = lower value 0.969 | locus YGL227W, strain vid30, stronger effect = lower value 0.976 | locus YGL240W, strain doc1, stronger effect = lower value 0.971 | locus YGL248W, strain PDE1, stronger effect = lower value 1.03 | locus YGL253W, strain hxk2, stronger effect = lower value 0.971 | locus YGR135W, strain pre9, stronger effect = lower value 0.99 | locus YGR229C, strain SMI1, stronger effect = lower value 1.03 | locus YGR252W, strain gcn5, stronger effect = lower value 0.989 | locus YHR013C, strain ard1, stronger effect = lower value 0.965 | locus YHR027C, strain rpn1, stronger effect = lower value 0.969 | locus YHR030C, strain SLT2, stronger effect = lower value 1.01 and 0.978 | locus YHR079C, strain IRE1 (second series), stronger effect = lower value 0.992 | locus YHR079C, strain IRE1, stronger effect = lower value 0.973 | locus YHR094C, strain hxt1, stronger effect = lower value 0.986 | locus YHR129C, strain ARP1, stronger effect = lower value 1.02 | locus YHR142W, strain chs7, stronger effect = lower value 0.964 | locus YHR200W, strain rpn10, stronger effect = lower value 1 | locus YIL066C, strain RNR3, stronger effect = lower value 1.04 | locus YIL073C, strain SPO22, stronger effect = lower value 1.08 | locus YIL125W, strain kgd1, stronger effect = lower value 0.99 | locus YIR030C, strain dcg1, stronger effect = lower value 0.989 | locus YJL092W, strain hpr5, stronger effect = lower value 0.99 | locus YJL095W, strain BCK1 (second series), stronger effect = lower value 0.977 | locus YJL095W, strain BCK1, stronger effect = lower value 1.05 and 0.98 | locus YJL115W, strain asf1, stronger effect = lower value 0.977 | locus YJL129C, strain trk1, stronger effect = lower value 0.971 | locus YJL134W, strain LCB3, stronger effect = lower value 1.01 | locus YJL154C, strain vps35, stronger effect = lower value 0.973 | locus YJL164C, strain tpk1, stronger effect = lower value 0.969 | locus YJL166W, strain qcr8, stronger effect = lower value 0.978 | locus YJL168C, strain set2, stronger effect = lower value 0.991 | locus YJL187C, strain SWE1 (second series), stronger effect = lower value 1.03 | locus YJL187C, strain SWE1, stronger effect = lower value 0.979 | locus YJR043C, strain POL32, stronger effect = lower value 1.02
